Data: PubChem BioAssay (EPA / NIEHS)
Active and inactive are the calls of the source. How the source made its calls: active means hit-call score of the fitted dose curve at least 0.9, where 1 is the maximum; inactive means score below 0.9.

These compounds were tested against Hypoxia-inducible factor 1-alpha (Homo sapiens) (UniProt Q16665) (assay: ATG_HIF1a_CIS: Attagene CIS-FACTORIAL HepG2 Assay for human Hypoxia Inducible Factor 1 (HIF1A) (AID 2282951)). Conditions: HepG2 Attagene cis-factorial HIF1a reporter transcription; actives raise or lower the signal.
Hypoxia-inducible factor 1-alpha (Homo sapiens), sequence (Q16665 whole entry, looked up): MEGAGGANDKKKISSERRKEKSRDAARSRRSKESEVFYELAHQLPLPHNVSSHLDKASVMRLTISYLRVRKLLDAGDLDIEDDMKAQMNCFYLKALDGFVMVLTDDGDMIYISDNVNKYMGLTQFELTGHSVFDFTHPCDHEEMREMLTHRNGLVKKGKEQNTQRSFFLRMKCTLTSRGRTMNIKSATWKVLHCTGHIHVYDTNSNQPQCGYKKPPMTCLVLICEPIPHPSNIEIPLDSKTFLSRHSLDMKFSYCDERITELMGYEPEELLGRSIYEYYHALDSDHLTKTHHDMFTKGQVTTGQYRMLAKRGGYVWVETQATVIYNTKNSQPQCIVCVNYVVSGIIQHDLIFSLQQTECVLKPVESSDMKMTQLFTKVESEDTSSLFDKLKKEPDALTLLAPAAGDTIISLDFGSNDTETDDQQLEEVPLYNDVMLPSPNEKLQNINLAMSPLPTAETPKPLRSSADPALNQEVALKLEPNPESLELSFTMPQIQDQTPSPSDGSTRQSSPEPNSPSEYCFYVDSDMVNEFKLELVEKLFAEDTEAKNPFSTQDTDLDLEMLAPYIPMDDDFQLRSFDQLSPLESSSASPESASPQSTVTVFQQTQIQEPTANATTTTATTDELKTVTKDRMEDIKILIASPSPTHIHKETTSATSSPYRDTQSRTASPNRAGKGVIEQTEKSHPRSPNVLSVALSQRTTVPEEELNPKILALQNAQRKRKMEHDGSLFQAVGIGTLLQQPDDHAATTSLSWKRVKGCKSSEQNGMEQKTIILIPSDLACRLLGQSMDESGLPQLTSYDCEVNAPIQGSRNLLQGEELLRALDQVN
Description: ATG_CIS is a cell-based, multiplexed-readout assay that uses HepG2, a human liver cell line, with measurements taken at 24 hours after chemical dosing in a 24-well plate.ATG_HIF1a_CIS is one of 52 assay component(s) measured or calculated from the ATG_CIS assay. It is designed to make measurements of mRNA induction, a form of inducible reporter, as detected with fluorescence intensity signals by Reverse transcription polymerase chain reaction (RT-PCR) and Capillary electrophoresis technology.Data from the assay component ATG_HIF1a_CIS was analyzed into 1 assay endpoint. This assay endpoint, ATG_HIF1a_CIS, was analyzed with bidirectional fitting relative to DMSO as the negative control and baseline of activity. Using a type of inducible reporter, measures of mRNA for gain or loss-of-signal activity can be used to understand the reporter gene at the transcription factor-level as they relate to the gene HIF1A. Furthermore, this assay endpoint can be referred to as a primary readout, because this assay has produced multiple assay endpoints where this one serves a reporter gene function. To generalize the intended target to other relatable targets, this assay endpoint is annotated to the dna binding intended target family, where the subfamily is basic helix-loop-helix protein.
Human liver HepG2 cells are transiently transfected with multiple reporter transcription units (MRTUs) in 6-well plates using FuGene 6 reagent (Roche; 3 ml FuGene/1 mg DNA). The MRTU constructs are regulated by a cis-regulating element (promoter). […] A major difference between the CIS and TRANS system is that in CIS activities of endogenous TFs are measured, whereas the TRANS assay evaluates changes in activities of exogenous, chimeric NR-Gal4 proteins. […] At the end of 24 hour incubation, total RNA was isolated using TriZol reagent (Invitrogen). The isolated RNA is then reverse-transcribed using oligo(dT) primer and Mo-MLV reverse transcriptase (Invitrogen) with DNAse I (Ambion) treatment for 30 min. The one-tenth of the produced cDNA was amplified by PCR using Taq DNA polymerase (Invitrogen) and two reporter sequence-specific primers. The PCR products were fluorescently labeled by primer extension with 6-arboxyfluorescein (6-FAM) 5'-labeled reporter sequence-specific primer (2 min at 95 C, 20 s at 68 C and 10 min at 72 C) and these products were digested with 5U of HpaI (New England Biolabs) for 2h at 37 C. The fragments were purified using Qiaquick PCR columns (Qiagen), analyzed on an ABI 3130xL genetic analyzer (Applied Biosystems) with peak positions identified by using a set of X-rhodamine (ROX)-labeled MapMarker1000 molecular weight standards (BioVentures). The raw capillary electrophoresis data was processed using Attagraph software (Attagene).
For `Cc1ccc2c(c1)OCC(=O)CO2`, the outcome was “inactive”.
In the case of `OCC(F)(F)C(F)(F)C(F)(F)C(F)(F)C(F)(F)C(F)(F)CO`, the outcome is reported as “inactive”.
For `O=C(F)C1(F)C(F)(F)C(F)(F)C(F)(F)C(F)(F)C1(F)F`, the outcome was “inactive”.
With `CCOC(OCC)OCC` the outcome was “inactive”.
In the case of `CC(C)CC=C(C=O)c1ccccc1`, the outcome is reported as “inactive”.
For `O=C1c2c(O)ccc(Nc3ccc(CCO)cc3)c2C(=O)c2c([N+](=O)[O-])ccc(O)c21`, the outcome was “inactive”.
In the case of `Cc1cnccn1`, the outcome is reported as “inactive”.
`C[C@]12CC[C@H]3C(=CCc4cc(O)ccc43)[C@@H]1CCC2=O` was tested, and the outcome was “inactive”.
`C[Si](Cl)(Cl)CCC(F)(F)C(F)(F)C(F)(F)C(F)(F)C(F)(F)C(F)(F)F` was tested, and the outcome was “inactive”.
For `CCCCCCCCCCCCC[N+](C)(C)Cc1ccccc1`, the outcome was “inactive”.
For `NCC(F)(F)C(F)(F)C(F)(F)C(F)(F)C(F)(F)C(F)(F)C(F)(F)C(F)(F)F`, the outcome was “inactive”.
For `OCCCCl`, the outcome was “inactive”.
`C=CCOC(=O)CC(C)C` was tested, and the outcome was “inactive”.
`CCN=C1C=CC(=C(c2ccc(N(CC)CC)cc2)c2ccc(N(CC)CC)cc2)c2ccccc21` was tested, and the AC50 was 1.1 µM (active).
For `Oc1ccc(C2(c3ccc(O)c(C4CCCCC4)c3)CCCCC2)cc1C1CCCCC1`, the outcome was “inactive”.
`Cc1ccc([N+](=O)[O-])c(C)c1` was tested, and the outcome was “inactive”.
In the case of `O=C=Nc1cccc2c(N=C=O)cccc12`, the outcome is reported as “inactive”.
With `CCCCCCCC/C=C\CCCCCCCC(=O)OCC(O)CO` (stereo not given) the AC50 was 100 µM (active).
With `Cc1cc(O)c(C(C)(C)C)cc1C(C)(C)C` the outcome was “inactive”.
For `NS(=O)(=O)C(F)(F)C(F)(F)C(F)(F)C(F)(F)C(F)(F)C(F)(F)F`, the outcome was “inactive”.
`Cc1ccc(O)cn1` was tested, and the outcome was “inactive”.
With `O=C(c1ccccc1)c1ccc(Cl)cc1` the outcome was “inactive”.
In the case of `CCn1c2ccccc2c2ccccc21`, the outcome is reported as “inactive”.
`NC(=O)C(F)(F)C(F)(F)C(F)(F)C(F)F` was tested, and the outcome was “inactive”.
In the case of `F[Si-2](F)(F)(F)(F)F`, the outcome is reported as “inactive”.
For `CCCCOC(=O)[C@H](C)O`, the outcome was “inactive”.
For `CSc1ccc(O)cc1C`, the outcome was “inactive”.
For `CCOCOCC`, the outcome was “inactive”.
For `OCC(O)CC(F)(F)C(F)(F)C(F)(F)C(F)(F)F` (stereo not given), the outcome was “inactive”.
With `O=c1[nH]cccc1O` the outcome was “inactive”.
For `CN(N=O)C(=O)N[C@@H]1[C@@H](O)[C@H](O)[C@@H](CO)O[C@@H]1O`, the outcome was “inactive”.
`CC1=CC2C3C=CC(C3)C2C1C` (stereo not given) was tested, and the outcome was “inactive”.
For `CC(C)CCCC(C)CCO` (stereo not given), the outcome was “inactive”.
`CC1=CCC2C(=O)OC(=O)C2C1` (stereo not given) was tested, and the outcome was “inactive”.
With `c1ccc(C[P+](c2ccccc2)(c2ccccc2)c2ccccc2)cc1` the outcome was “inactive”.
For `CC(C)C(=O)OCc1ccccc1`, the outcome was “inactive”.
`O=C(Cl)C(F)(F)C(F)(F)C(F)(F)C(F)(F)C(F)(F)C(F)(F)F` was tested, and the outcome was “inactive”.
In the case of `OCCCC(F)(F)C(F)(F)C(F)(F)C(F)(F)C(F)(F)C(F)(F)C(F)(F)C(F)(F)F`, the outcome is reported as “inactive”.
In the case of `CCN=c1cc2oc3cc(NCC)c(C)cc3c(-c3ccccc3C(=O)OCC)c-2cc1C`, the outcome is reported as “inactive”.
In the case of `O=C1C=CC(=O)N1c1ccccc1`, the outcome is reported as “inactive”.
